CHO-K1 Ca antag = nonselective inhibitor or artifact in parental CHO-K1 cells. AID 602250. inhibition, % at 3 µM. ATP-induced calcium, Fluo-8 fluorescence. 360,000 tested, 0.6% active;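 active = inhibition above a per-plate cutoff, the plate's mean sample inhibition plus 3 SD, cut at about 24% in these data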
M1 antag = blocks human M1 muscarinic receptor | CHO-K1 hM1, Fluo-8 calcium fluorescence, ACh EC80 antagonist | inhibition, % at 3 µM | 360,000 tested, 1.3% active | AID 588852;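 active = percent inhibition above its own plate's cutoff, namely the mean of that plate's compound wells plus 3 SD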;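 also: peak over basal fluorescence ratio during 140 s after agonist addition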
Target sequence (P11229 whole entry, looked up): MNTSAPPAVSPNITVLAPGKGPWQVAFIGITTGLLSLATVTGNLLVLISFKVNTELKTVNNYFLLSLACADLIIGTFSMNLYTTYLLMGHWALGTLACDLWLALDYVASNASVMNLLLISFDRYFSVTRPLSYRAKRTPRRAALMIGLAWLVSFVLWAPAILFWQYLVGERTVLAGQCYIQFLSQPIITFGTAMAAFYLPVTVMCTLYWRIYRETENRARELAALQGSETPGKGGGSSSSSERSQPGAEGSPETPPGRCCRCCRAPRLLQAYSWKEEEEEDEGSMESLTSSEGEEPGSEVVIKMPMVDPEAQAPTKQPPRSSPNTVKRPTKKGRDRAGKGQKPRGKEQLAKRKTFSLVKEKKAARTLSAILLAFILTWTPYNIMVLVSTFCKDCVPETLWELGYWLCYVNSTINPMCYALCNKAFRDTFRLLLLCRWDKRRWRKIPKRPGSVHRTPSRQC
M1 ag parental = counter-screen for M1 agonists: effect in parental CHO-K1 cells. Fluo-8 calcium fluorescence; scaled to maximal ATP response, vehicle zero. activation, % at 3 µM. 360,000 tested, 0.48% active. AID 602248; in the data active = activation above about 15%;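 also: untransfected CHO-K1 host cells lacking M1 receptor as counterscreen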
M1 PAM parental = nonselective activator or artifact in parental CHO-K1 calcium assay. ATP EC20, Fluo-8 calcium fluorescence; 0% at ATP EC20, 100% at ATP max. activation, % at 3 µM. 360,000 tested, 0.02% active. AID 602247;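 active = activation above the run cutoff, the mean activation of all test compounds plus 3 SD, cut at about 40% in these data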;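 also: peak over basal fluorescence ratio in a 140 s read after ATP addition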
M1 PAM = potentiates human M1 receptor response to acetylcholine; P11229; activation, % at 3 µM; 360,000 tested, 0.088% active; CHO-K1 hM1, Fluo-8 calcium fluorescence, ACh EC20; 0% = ACh EC20, 100% = maximal ACh; in the data active = activation above about 19%, passing the limit was not always enough
M1 ag = agonists of human M1 muscarinic receptor; activation, % at 3 µM; CHO-K1 hM1, Fluo-8 calcium fluorescence, agonist mode; 0% DMSO, 100% acetylcholine EC100; 360,000 tested, 0.33% active; AID 588814;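 active = activation above the run's mean compound activation plus 3 SD, cut at about 16% in these data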;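 also: peak over basal fluorescence ratio within a 140 s kinetic read after compound addition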
Large screens that a line does not name were inactive. This is a sample that favours compounds with a hit; in the whole collection about 2.3% have one here.

O=C(Cn1[nH]c(=O)c2ccccc2c1=O)NNC(=O)c1ccccc1	none
CC(=O)Nc1cc(-c2ccsc2)cn2c(-c3ccc(F)cc3)cnc12	none
CCCCC(=O)N1CCCC(C(=O)OCC)C1 (stereo not drawn)	M1 ag 26
O=C(C[C@H]1C[C@H](C(=O)N2CCCCC2)[C@@]2(CCc3ccccc3)c3[nH]c4ccc(Cl)cc4c3CCN2C1=O)NCCC1=CCCCC1	CHO-K1 Ca antag 26
CC(C)C(=O)NC(=S)Nc1ccc(S(=O)(=O)Nc2nccs2)cc1	M1 ag parental 16
O=c1c2ccccc2nc(-c2ccc(F)cc2)n1NCc1ccccc1O	none
O=C(Nc1ccc(OCC(F)(F)C(F)F)c(C(F)(F)F)c1)c1ccccc1O	CHO-K1 Ca antag 24, M1 antag 20
CC1CCCC(NC(=O)COC(=O)CN2C(=O)C3CCCCC3C2=O)C1C (stereo not drawn)	none
CCOC(=O)C1CCCN(C(=O)c2cc(-c3ccco3)nc3ccccc23)C1 (stereo not drawn)	M1 ag 25.3
Cc1cc(NC(=O)c2cnn3c(C(F)(F)F)cc(-c4ccccc4)nc23)no1	M1 antag 33
O=C(CSc1ccc2nnc(-c3cccnc3)n2n1)NCc1ccc2c(c1)OCO2	M1 antag 63.8
COc1ccccc1-c1cc(NC=O)c2ncc(-c3cccc(C(F)(F)F)c3)n2c1	M1 PAM 31.1
COC(=O)c1ccc(CN2CCC(n3nccc3NC(=O)C3CCCC3)CC2)cc1	M1 ag 21
O=C(CCCSc1nc2ccccc2[nH]1)NCc1ccccc1F	M1 ag parental 17
O=C(NC1CCCC1)c1noc2c1CCCCC2	M1 antag 37
O=C(CCl)Nc1ccccc1Sc1ccccc1	CHO-K1 Ca antag 24
O=C(Nc1ccccc1F)c1ccc(C(=O)c2ccccc2)cc1	none
CCOC(=O)C1CCCN(CCC(=O)Nc2ccc3c(c2)CCC3)C1 (stereo not drawn)	M1 ag 23
Cc1cccc(CN2CCCC(C(=O)c3ccc4c5c(cccc35)CC4)C2)n1 (stereo not drawn)	M1 antag 95
CCCCCCOC1(c2ccccc2)OC(=O)c2ccccc21 (stereo not drawn)	none
COc1ccc(C(=O)C2CCCN(Cc3nc4ccccc4nc3C)C2)cc1OC (stereo not drawn)	none
CCOC(=O)C1=C[C@@H](CC)N(S(=O)(=O)c2ccc(C)cc2)[C@H]1c1ccccc1	none
Cc1cccc(C)c1C(OCCN(C)C)C1CCCCC1 (stereo not drawn)	M1 antag 99
O=C(CC[C@H]1O[C@@H](n2cnc3c(NC(=O)c4ccccc4)ncnc32)[C@H](O)[C@@H]1O)NCc1cccc2ccccc12	none
c1csc(CCNc2ncnc3sc4c(c23)CCC4)c1	M1 antag 33.0
Cc1c(/C=N/NC(=O)c2sc3ccccc3c2Cl)cnn1C	CHO-K1 Ca antag 26
CCCCC(=O)Nc1ccc2c(c1)nc(CCN1CCN(c3ccccn3)CC1)n2C	M1 antag 74
CCc1nc2c(OCC(=O)C(C)(C)C)cccn2c1N(C)C(=O)c1cccs1	none
O=C(CSc1ccc2nnc(-c3ccccc3)n2n1)NCc1ccc2c(c1)OCO2	none
CC1CCCN(CC(=O)Nc2ccc(S(=O)(=O)N3CCCC3)cc2)C1 (stereo not drawn)	M1 antag 67
CCc1nnc(NC(=O)CCC(=O)N2CCCC2)s1	none
Cc1nc2scc(C)n2c(=O)c1S(=O)(=O)NCC1CCN(Cc2ccc(Cl)cc2)CC1	M1 antag 44
Cc1cc(C)n(-c2cccc3cccnc23)n1	none
O=C1CC(c2ccc(F)cc2)CC(O)=C1C=NCCN1CCNCC1 (stereo not drawn)	none
COc1cccc(NC(=S)N/N=C2/CCCCc3ccccc32)c1	none
Cc1nn(CCO)c2nc(-c3cccs3)cc(C(F)(F)F)c12	CHO-K1 Ca antag 24
COC(=O)c1ccc(CNC(=O)C(NC(=O)c2ccco2)C(C)C)cc1 (stereo not drawn)	none
Cn1c(Oc2ccc(Cl)cc2)c(C=O)c2ccccc21	CHO-K1 Ca antag 27
CC(C)C(O)(C#CCN1CCCCCC1)c1ccccc1 (stereo not drawn)	M1 antag 86.7
Cn1ncc(Br)c1C(=O)N1CCCCCC1	none
CN1CCN(C2=Cc3ccccc3Sc3cc(F)ccc32)CC1	M1 antag 80
O=C(c1ccc([N+](=O)[O-])cc1)N1CCN(Cc2ccccc2[N+](=O)[O-])CC1	none
COc1cc2c(cc1OC)CN(c1nc(CN3CCOCC3)nc3sc4c(c13)CCCC4)CC2	none
CCN(CC)c1ccc2cc(-c3nnc(-c4ccncc4)o3)c(=O)oc2c1	M1 ag parental 19, M1 ag 22
Cc1cc(C)nc(NC(=O)c2cc(Br)ccc2Cl)n1	none
COc1ccc(/C=C/C(=O)OCC(=O)NC2CCCC2)c(OC)c1	none
CC(=O)N(c1ccc(C)cc1)C1C=CS(=O)(=O)C1 (stereo not drawn)	CHO-K1 Ca antag 24
Cc1cc(O)c(C=Nc2cccc(Cl)c2)c(=O)o1	none
Cc1ccc(-n2nc3c(=O)n(CC(=O)NC(C)CCc4ccccc4)nc(C)c3c2C)cc1 (stereo not drawn)	none
O=C(COC(=O)CCc1nc2ccccc2c(=O)[nH]1)Nc1ccccc1OC(F)F	M1 PAM 23.9
O=c1c2cc(NC(=S)NCCCN3CCC(Cc4ccccc4)CC3)ccc2nc2n1CCCCC2	M1 antag 67
CCCCN(C(=O)C1CCCC1)c1c(N)n(CC(C)C)c(=O)[nH]c1=O	M1 PAM 30
C/C(=N\NC(=O)Cn1c(-c2ccccn2)nc2ccccc21)c1ccccc1	CHO-K1 Ca antag 26
CC(C)Oc1cccc(-c2cc(C(=O)N3CCN(S(C)(=O)=O)CC3)c3ccccc3n2)c1	none
COC(=O)c1oc2c(c1C)C1(CCC2)SCCS1	M1 antag 30.5
O=C(CN1C(=O)COc2ccccc21)NCCN1CCOCC1	none
COc1ccc(CN(CCNC(=O)CCCCC(=O)NCCN(Cc2ccc(OC)cc2)C(C)C)C(C)C)cc1	M1 antag 73
COc1cccc(S(=O)(=O)Nc2ccc(C(=O)Nc3ccncc3)cc2)c1	none
Cc1cc(C(=O)COc2cccnc2[N+](=O)[O-])c(C)n1Cc1cccs1	none
COC(=O)[C@@H](NCc1cccc(CN[C@H](C(=O)OC)c2ccccc2)c1)c1ccccc1	none
COc1ccc(S(=O)(=O)NCCC(=O)OCc2cc(=O)oc3cc(C)ccc23)cc1[N+](=O)[O-]	CHO-K1 Ca antag 34, M1 antag 48

Assay outcomes as filed in PubChem.
